The panel holds about 83,000 compounds, 20% with a hit somewhere; the sample as a whole holds those more often.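 Compound tested at a single concentration for 48 hours in 96-well plates; a percent growth value below 10 was scored as active.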 The source made the active and inactive calls.
Test system: COLO 205 colon
Test: NCI-60 one-dose screen, 48 h (100 = growth as untreated, 0 = no growth, -100 = all killed)
Conditions: 10 µM unless noted

| SMILES | growth |
| --- | --- |
| CN(C[C@H]1Cc2c(cccc2N2CCN(c3ncccn3)CC2)CN1)[C@H]1CCCc2cccnc21 | 10.2% (inactive) |
| COc1ccc(-c2cnoc2-c2ccc(OC)cc2O)cc1 | 72.4% (inactive) |
| COc1ccc(/C=N\NC(=O)CN2CCN(c3cc4c(cc3F)c(=O)c(C(=O)N/N=C/c3ccc(OC)c(OC)c3)cn4C3CC3)CC2)cc1OC | 7.74% (active) |
| C1=Cc2ccccc2N(c2nnc(-c3ccccc3)o2)c2ccccc21 | 91.3% (inactive) |
| COc1ccc(-c2nc3sc(-c4cc(OC)c(OC)c(OC)c4)nn3c2/C=C2/C(=O)Nc3ccc(F)cc32)cc1 | -43.8% (active) |
| O=C(Oc1ccccc1[N+](=O)[O-])C1CCCN1C(=O)OCc1ccccc1 (stereo not drawn) | 115% (inactive) |
| CC(C)(C)OC(=O)NC(CSCc1ccccc1)C(=O)ON1C(=O)CCC1=O (stereo not drawn) | 112% (inactive) |
| O=S(=O)(NCCCNc1nccc(-n2ccc3cccnc32)n1)c1ccc(Br)cc1 | 114% (inactive) |
| COc1ccc(/C=C2\Oc3cc(OCCCN4CCCC4)ccc3C2=O)cc1 | 93.5% (inactive) |
| Cc1csc(NC(c2ccc(Br)cc2)c2c(C)nc3ccccn23)n1 (stereo not drawn) | 90.2% (inactive) |
| Cn1c(=O)cc(NC(=O)CN2CCN(c3cc4c(cc3F)c(=O)c(C(=O)O)cn4C3CC3)CC2)[nH]c1=O | 106% (inactive) |
| CC(C)(C)n1cc(-c2ccnc(NCCNS(=O)(=O)c3ccc(F)cc3)c2)c(-c2cccc(O)c2)n1 | -2.98% (active) |
| CC(C)(C)n1cc(-c2ccnc(NCCNS(=O)(=O)c3ccc(Cl)cc3)c2)c(-c2cccc(O)c2)n1 | -7.89% (active) |

From PubChem BioAssay (NCI)
